Assay outcomes from PubChem BioAssay.
Prx2 Sm inh: Schistosoma Mansoni Peroxiredoxins (Prx2). 65,000 tested, 0.07% active. AID 448, 2006. Potency, µM. S. mansoni Prx2 activity coupled to TGR/GSH (TGR is thioredoxin glutathione reductase), NADPH fluorescence loss, qHTS. Schistosoma mansoni peroxiredoxin 2 (Prx2)
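Enzyme mix: 100 uM NADPH, 25 nM TGR, 700 uM GSH, 50 nM Prx2 in 100 mM phosphate pH 7.4, 10 mM EDTA, 0.01% Tween-20. 15 min RT with compound; NADPH/GSH added, H2O2 starts reaction; NADPH fluorescence read 8 min.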
AmpC inh det: Promiscuous and Specific Inhibitors of AmpC Beta-Lactamase (assay with detergent); P00811; purified AmpC, nitrocefin hydrolysis with detergent; Potency, µM (top dose mostly 28.7 µM), inactives show top-dose activity change, negative = inhibition; 71,000 tested, 0.09% active; AID 584, 2007; active means well fitted curve in the direction sought with a large enough effect; inconclusive means small, poorly fitted or top-dose-only effect; further: on the % scale 0 is the no-effect control and ±100 the full control effect
Target sequence (P00811 whole entry, looked up): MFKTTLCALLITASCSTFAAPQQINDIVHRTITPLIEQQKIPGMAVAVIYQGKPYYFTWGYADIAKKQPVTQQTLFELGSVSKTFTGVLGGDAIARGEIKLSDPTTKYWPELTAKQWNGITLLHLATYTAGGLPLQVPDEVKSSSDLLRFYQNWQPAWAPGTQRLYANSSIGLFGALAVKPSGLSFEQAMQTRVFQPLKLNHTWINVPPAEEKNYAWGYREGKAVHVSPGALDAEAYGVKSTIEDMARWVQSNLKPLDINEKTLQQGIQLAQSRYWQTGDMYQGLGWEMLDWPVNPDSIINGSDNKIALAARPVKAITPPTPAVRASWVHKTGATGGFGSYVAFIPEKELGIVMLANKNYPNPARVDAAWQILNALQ
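E. coli AmpC (5.3 nM) in 20 mM phosphate pH 7.0 with 0.01% Triton X-100, preincubated 15 min RT with compound; nitrocefin (2 uL of 800 uM stock) hydrolysis followed by 480 nm absorbance every 20 s over 4 min.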
Anthrax LT inh: qHTS Assay for Anthrax Lethal Toxin Internalization | Cells, anthrax lethal toxin internalization, FRET ratio (460/530) | Potency, µM (highest dose often 40 µM), for inactives: at the top dose activity change, negative = inhibition, actives largely listed as inhibitors | 70,000 tested, 0.67% active | AID 912, 2007; further: on the % scale 0 is the no-effect control and ±100 the full control effect; nearly all actives have a fitted effect of over 50% in size
AmpC inh no det: Promiscuous and Specific Inhibitors of AmpC Beta-Lactamase (assay without detergent); Potency, µM (highest dose often 28.7 µM), for inactives: at the highest dose activity change, negative = inhibition; P00811; AmpC nitrocefin hydrolysis, absorbance 480 nm, no detergent; 71,000 tested, 1.8% active; AID 585, 2007; further: % of control where 0% means no effect
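AmpC in 20 mM phosphate buffer pH 7.0 was preincubated 15 min at room temperature with compounds. Nitrocefin (800 uM stock) was then added and hydrolysis followed at 480 nm every 20 s for 4 min.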
Starred values were filed as active, the others as inactive; ? = inconclusive; · = not tested or not shown; [ ] = dose if it differs, or a comment. A selection: hits, their analogues and other compounds. The true share with any hit is near 2.4%. Unless noted, the call rests on the fitted dose curve. Potency means the concentration at half of the fitted maximal effect.

SMILES	Prx2 Sm inh	AmpC inh det	Anthrax LT inh	AmpC inh no det
O=C(c1ccc(CS(=O)(=O)c2ccc(Br)cc2)o1)N1CCCC1	>57	14.8%	-4.4%	3.98µM*[single pt active]
COC(=O)[C@@]1(Cc2ccc(OC)cc2)[C@H]2c3cc(C(=O)N(C)C)n(CCc4c[nH]c5ccc(O)cc45)c3C[C@H]2CN1C(=O)c1ccccc1	>57	0.0%	?	118.2%
CC(=O)Nc1cccc(NC(=O)CSc2ncc(-c3ccc(Cl)cc3)n2Cc2ccco2)c1	>57	-5.1%	12.6µM*	64.4%
Cc1ccc(S(=O)(=O)NCCn2c(C)cc3ccccc32)cc1	>57	-3.5%	-8.8%	15.8µM*[single pt active]
Cc1ccc2c(c1)c(-c1ccccc1)nc1nncn12	>57	13.6%	?	2.51µM*[single pt active]
O=C(CCN1C(=O)C2C3C=CC(C3)C2C1=O)NCCN1CCCc2ccccc21 (stereo not given)	>57	-2.3%	3.3%	51.9%
Cc1ccc(-c2cn(S(=O)(=O)c3cccc4nsnc34)nc2N)cc1	>57	-2.8%	24.7%	-12.8%
Cc1ccc(NC(=O)NCCN2C(=O)C3C4C=CC(C4)C3C2=O)cc1 (stereo not given)	>57	9.9%	2.9%	3.98µM*[single pt active]
COC(=O)c1ccc(-c2nc(-c3cccs3)no2)cc1	>57	13.7%	-15.8%	3.98µM*[single pt active]
CN(C(=O)c1ccc(NC(=O)c2cnccn2)cc1)C1CCCCC1	>57	1.8%	-13.0%	16.6%
O=C(c1cnn2ccccc12)N(Cc1ccco1)C1CCCC1	>57	10.4%	-0.1%	3.98µM*[single pt active]
O=C(Nc1nc(-c2ccccn2)cs1)C1COc2ccccc2O1 (stereo not given)	>57	11.6%	?	9.7%
COc1cc(OC)c(C2=NOC(C(=O)Nc3cc(C)nn3-c3ccccc3)C2)cc1Cl (stereo not given)	>57	-0.5%	?	78.1%
Cc1cc(NC(=O)C2COc3ccccc3O2)no1 (stereo not given)	>57	10.8%	8.3%	3.98µM*[single pt active]
CCOC(=O)c1c(NC(=O)c2noc3c2CCCC3)sc(C)c1C	>57	2.3%	7.8%	13.2%
O=C(NCCN1C(=O)C2C3C=CC(C3)C2C1=O)N1CCCCC1 (stereo not given)	>57	12.9%	-6.6%	3.98µM*[single pt active]
CC[C@@H](CO)NC(=O)[C@H]1C=C2c3cccc4c3c(cn4C)C[C@H]2N(C)C1	>57	-5.6%	?	30.7%
COc1ccccc1-c1nnc(SCC(=O)Nc2c(Cl)cccc2Cl)o1	>57	-3.2%	20.3%	-13.6%
Cc1ccc(Cl)cc1N	·	7.8%	-2.6%	-11.1%
COc1ccc(NC(=O)NCCN2C(=O)C3C4C=CC(C4)C3C2=O)cc1 (stereo not given)	>57	12.2%	8.7%	2.51µM*[single pt active]
O=C(O)CC(CC(=O)O)C(=O)O	>57	-5.7%[5.75 µM]	0.7%[8 µM]	1.3%[5.75 µM]
CCCn1c(NCc2cc(C)ccc2O)nc2ccccc21	·	0.6%	-17.5%	3.0%
CCCCn1c(NCCO)nc2ccccc21	>57	6.9%	0.7%	3.16µM*[single pt active]
COc1cccc(C2=NOC(C(=O)Nc3cc(C)nn3-c3ccccc3)C2)c1OC (stereo not given)	>57	11.0%	?	3.98µM*[single pt active]
O=C(c1ccc(CS(=O)(=O)c2ccc(Br)cc2)o1)N1CCCCCC1	>57	6.5%	?	3.16µM*[single pt active]
SMILES	Prx2 Sm inh	AmpC inh det	Anthrax LT inh	AmpC inh no det
OC(COc1ccc(Cl)cc1)CN1CCCCC1 (stereo not given)	>57	1.0%	-16.8%	-1.9%
Cc1ccccc1NC(=O)NCCN1C(=O)C2C3C=CC(C3)C2C1=O (stereo not given)	>57	13.2%	-13.1%	2µM*[single pt active]
COc1ccc(NC(=O)NCCCN2CCCC2=O)cc1	>57	11.5%	-2.4%	3.98µM*[single pt active]
CCOc1ccc(OCC)c(NC(=O)C2COc3ccccc3O2)c1 (stereo not given)	>57	-0.1%	2.8%	3.7%
CC(C)(CO)[C@H](O)C(=O)NCCC(=O)O	>57	-3.6%[12.8 µM]	-2.1%[3.58 µM]	-11.0%[12.8 µM]
O=C1c2ccccc2C(Nc2ccc3c(c2)OCCO3)N1c1ccccn1 (stereo not given)	>57	8.6%	?	13.9%
CC(=O)N1CCC2(CC1)CN(C(c1ccccc1)c1ccccc1)C2	>57	-2.1%	3.0%	5.6%
Cc1ccc(S(=O)(=O)Cc2ccc(C(=O)N3CCN(Cc4ccccc4)CC3)o2)cc1	>57	13.1%	-19.4%	100.4%
Cc1ccsc1-c1nc(CSCC(=O)N2CCN(c3ccccc3)CC2)c(C)o1	>57	10.0%	15.8µM*	127.1%
Cc1cccc(NC(=O)NCCN2C(=O)C3C4C=CC(C4)C3C2=O)c1 (stereo not given)	>57	11.2%	-7.7%	3.98µM*[single pt active]
N[C@H](C(=O)O)c1ccc(C(=O)O)cc1	>57	3.0%	-10.2%	-3.4%
